Shown are actives, neighbours in structure and some others; about 11% of the full set was active somewhere.
Pf growth 96h – P. falciparum growth inhibition at 96 hour, primary screen for plastid delayed-death inhibitors | AID 504834 | P. falciparum luciferase reporter growth, 96 h | Potency, µM (top dose mostly 28.7 µM), for inactives: at the highest dose activity change, negative = inhibition, actives largely listed as inhibitors | 6.9% of 320,000 active
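Erythrocytes infected with luciferase-expressing P. falciparum were dispensed at 2% hematocrit and 0.05% parasitemia (final), then incubated with compounds 96 hours at 37 C in 5% CO2. Luminescence after detection reagent addition reported growth.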
AmpC inh no detg – inhibitors of E. coli AmpC beta-lactamase without detergent; P00811; AmpC nitrocefin hydrolysis, absorbance 480 nm, 0.0001% Triton; Potency, µM (titrated, usually from 57.1 µM), for the others: at the top dose activity change, negative = inhibition, usual class: inhibitors; 0.52% of 330,000 active;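 note: plate controls were no compound for no effect and no enzyme for full effect; nearly all actives have a fitted effect of over 20% in size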
Target sequence (P00811 whole entry, looked up): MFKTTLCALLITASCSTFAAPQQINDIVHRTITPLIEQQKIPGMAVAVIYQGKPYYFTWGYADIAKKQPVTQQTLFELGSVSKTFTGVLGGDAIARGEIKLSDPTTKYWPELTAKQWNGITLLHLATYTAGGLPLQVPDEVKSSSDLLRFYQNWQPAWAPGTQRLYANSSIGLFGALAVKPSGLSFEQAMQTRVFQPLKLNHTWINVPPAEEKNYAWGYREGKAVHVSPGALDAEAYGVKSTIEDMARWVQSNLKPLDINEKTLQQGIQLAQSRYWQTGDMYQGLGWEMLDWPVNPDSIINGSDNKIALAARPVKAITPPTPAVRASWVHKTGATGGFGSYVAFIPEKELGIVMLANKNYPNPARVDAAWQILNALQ
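AmpC (5.3 nM in the dispensed reagent) in 20 mM phosphate pH 7.0 with 0.01% (detergent screen) or 0.0001% Triton X-100 was preincubated with compounds for 15 min at room temperature. Nitrocefin was then added from an 800 uM solution, and hydrolysis was followed at 480 nm.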
AmpC detergent – AmpC beta-lactamase inhibition with detergent present. P00811. AmpC hydrolysis of nitrocefin, absorbance 480 nm, 0.01% Triton. Potency, µM (highest dose often 114 µM), inactives show top-dose activity change, negative = inhibition, usual class: inhibitors. 0.041% of 370,000 active;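 note: 0% = no-compound wells and -100% = no-enzyme wells; nearly all actives have a fitted effect of over 25% in size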
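20 mM phosphate pH 7.0 + 0.01% (detergent screen) or 0.0001% Triton X-100; 5.3 nM AmpC reagent; cpd preinc 15 min RT; nitrocefin (800 uM stock) to start; A480 q20 s × 4 min; Activity was normalised to no-enzyme and no-compound control wells.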
Pf growth 48h – P. falciparum growth inhibition at 48 hours (one generation); 5.9% of 310,000 active; P. falciparum luciferase growth in erythrocytes, 48 h; Potency, µM (titrated, usually from 28.7 µM), for the others: at the top dose activity change, negative = inhibition, hits mostly inhibitors
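First compound was added to culture medium, then infected red cells at 0.1% parasitemia and 2% hematocrit (final). After incubation at 37 C under 5% CO2, luciferase detection reagent was dispensed and light output recorded.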
AMA1-RON2 inh – disrupts binding of P. falciparum AMA1 to RON2; Potency, µM (series often up to 58.2 µM), without a hit: at the top dose activity change, negative = inhibition, usual class: inhibitors; AID 720542; AlphaScreen AMA1-biotinylated RON2 peptide binding; 0.2% of 360,000 active;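 note: 0% = vehicle wells and -100% = peptide control; nearly all actives have a fitted effect of over 45% in size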
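AMA1 (3D7) with his tag at 25 nM final met compounds first, then biotinylated RON2 peptide at 25 nM; detection used donor plus acceptor beads, 10 µg/mL apiece, read by AlphaScreen after 30 min at room temperature.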
HCV inhibitor – blocks hepatitis C virus | Potency, µM (highest dose often 41.8 µM), for the others: at the top dose activity change, negative = inhibition, actives largely listed as inhibitors | AID 651820 | 3.4% of 340,000 active | Huh7.5.1 HCVcc-Cre infection, luciferase reporter, 44 h
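Cells (1,000/well) were plated 4 h before compound, then infected with HCVcc-Cre virus (~0.5 moi). After 44 h further culture, infection was read as luciferase luminescence following a 15 min substrate incubation at room temperature.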
The depositor's hits bear a star; ? = inconclusive; / = not tested or not shown; [ ] = another dose, or the depositor's remark. Calls come from the whole dose curve; as a rule, active = well fitted curve in the direction sought with a large enough effect; inconclusive = small, poorly fitted or top-dose-only effect, or another doubt; inactive = no such curve, though single readings can be large; an effect the other way counts as inactive or inconclusive. Unless noted, % is set by controls: 0 for no effect and ±100 for the full control effect; potency is the fitted concentration of half-maximal effect.

SMILES	Pf growth 96h	AmpC inh no detg	AmpC detergent	Pf growth 48h	AMA1-RON2 inh	HCV inhibitor
COc1ccc2[nH]c(C(=O)N3CCc4ccccc4C3)c(C)c2c1	?	-19%	-6%	?	-6%	11µM*
CCCCCCn1c2c(c(=N)c3c1CCC3)CCC2	21%	22%	-11%	0.21µM*	19%	10µM*
Cc1ccc2c(CN3C(=O)NC4(CCCCC4)C3=O)cc(=O)oc2c1C	0.13µM*	27%	-6%	0%	3%	-16%
CCN(CC)C(=O)COc1ccc(-c2nnc(Nc3ccc(OC)c(C(=O)NC)c3)c3ccccc23)cc1	10µM*	84%	-4%	?	-8%	-19%
CCn1c(C)c(C(C)=O)c(N2CCCCC2)nc1=S	12µM*	18%	?	0%	-6%	0%
CC(C)NC(NC(=O)Cc1ccccc1)C(Cl)(Cl)Cl (stereo unspecified)	-5%	-17%	-3%	6%	3%	9%
CC(C)(C)OC(=O)NCCCCCNC(=O)c1[nH]cnc1C(=O)Nc1ccon1	5.2µM*	-3%	5%	?	146%	-10%
CCOC(=O)C1CCC(CN(Cc2cccc(Br)c2)S(=O)(=O)c2ccc(C)cc2)CC1 (stereo unspecified)	/	/	-7%	/	/	/
Cc1ccc(O)c(C(=O)c2cnc(/N=C(\N)N(C)C)nc2)c1	19%	-19%	5%	8%	-5%	0%
CCC(CO)Oc1cc(NCc2ccccc2F)c2ncn(C(C)C)c2c1 (stereo unspecified)	4.7µM*	132%	-1%	5.2µM*	-13%	?
COc1cc(Cl)c(C)cc1NC(=O)CCc1c(C)nc2c3cccnc3nn2c1C	/	/	8%	/	/	/
CC(=O)c1cccc(NC(=O)COC(=O)c2ccc(S(C)(=O)=O)c([N+](=O)[O-])c2)c1	?	5%	0%	?	19%	5µM*
O=C(Nc1ccc(Br)cc1)C1CCN(c2ncccn2)CC1	/	/	19%	/	/	/
COC(=O)c1ccccc1NC(=O)Cn1c(=O)n(Cc2ccc(C(=O)NCc3ccc4c(c3)OCO4)cc2)c(=O)c2ccccc21	/	/	11%	/	/	/
COc1ccc(C(=S)N2CCOCC2)cc1OC(=O)c1cc([N+](=O)[O-])c(C)c([N+](=O)[O-])c1	21%	-14%	-1%	10%	-1%	-2%
CCN(CC)CCNc1nc2nonc2nc1NCCN(CC)CC	12µM*	-14%	?	8.3µM*	81%	21%
Cc1cccc(Nc2nc(NCC3CCCO3)nc(N)c2[N+](=O)[O-])c1 (stereo unspecified)	?	-24%	?	1%	23%	4%
CCC(C)Sc1nc2c(cnn2-c2ccc(C)c(C)c2)c(=O)[nH]1 (stereo unspecified)	18%	40µM*	-14%	8%	-2%	-3%
Cc1ccc(C(C(=O)NC2CCCCC2)N(Cc2cccnc2)C(=O)C2COc3ccccc3O2)o1 (stereo unspecified)	-3%	43%	3%	5.2µM*	-1%	-5%
CCCNC(=O)N1[C@H](c2ccc(C)s2)[C@@H](C)C(=O)[C@@H](C)[C@@H]1c1ccc(C)s1	/	/	16%	/	/	/
CC(C)Cc1cc(C(=O)Nc2cccnc2)no1	0%	-5%	?	/	-10%	24%
Cc1c(NC(=O)c2cccc3c(Cl)cccc23)cccc1-c1nc2ccccc2o1	/	/	4%	/	/	/
O=C(Cn1ncc2c3ccccc3n(Cc3ccc(Cl)cc3)c2c1=O)NCc1cccs1	/	/	5%	/	/	/
CCCCCc1cc(=O)oc2c(C(CCN(CC)CC)c3cc(OC)c(OC)c(OC)c3)c(OC)cc(OC)c12 (stereo unspecified)	3.7µM*	214%	2%	13µM*	-18%	?
COc1ccc2c(c1)c1c(c(=O)n(-c3ccccc3)c(=O)n1CC(=O)Nc1ccc(C)c(C)c1)n2C	/	/	-2%	/	/	/
SMILES	Pf growth 96h	AmpC inh no detg	AmpC detergent	Pf growth 48h	AMA1-RON2 inh	HCV inhibitor
Cc1ccc(C(=O)Nc2ccc(Br)cc2)cc1S(=O)(=O)NCc1ccccc1	/	/	-3%	/	/	/
CCc1nc(SCC(=O)NC2CCCC2)c2oc3ccccc3c2n1	?	-12%	0%	3%	-8%	-12%
COc1cc2[nH]c(=O)n(Cc3ccc(C(=O)N4CCN(c5cccc(C)c5C)CC4)cc3)c(=O)c2cc1OC	/	/	3%	/	/	/
Cn1c(=O)cc(SCC(=O)N2CCN(c3ccccc3F)CC2)c2cc(Cl)ccc21	/	/	18%	/	/	/
C=CCn1c(=O)[nH]c2cc(C(=O)N3CCN(c4cccc(Cl)c4)CC3)ccc2c1=O	33%	23%	-4%	?	-17%	-30%
Cc1ccc(S(=O)(=O)N2c3ccccc3OCC2c2ccccc2)cc1 (stereo unspecified)	?	-23%	-5%	2.6µM*	1%	35µM*
COc1ccc(-n2nc([N+](=O)[O-])c(=NCCC3=CCCCC3)n2O)cc1	?	2%	5%	-13%	16µM*	-4%
CCN(CC)c1ccc(NC(=O)c2ccccc2F)cc1S(=O)(=O)Nc1ccccc1OC	10µM*	-37%	-10%	4.7µM*	-4%	?
CCC(Sc1nnc(-c2ccc(OC)cc2)c(-c2ccc(OC)cc2)n1)C(=O)Nc1cccc(OC)c1 (stereo unspecified)	/	/	2%	/	/	/
Cn1c(=O)n(C)c2cc(CNCc3ccc(F)cc3)ccc21	/	/	22%	/	/	/
Cc1ccc(NC(=S)N2CCCC(c3nc4ccccc4[nH]3)C2)cc1 (stereo unspecified)	-14%	31%	0%	-18%	4%	2.5µM*
N#CC1c2ccccc2-n2nncc2CN1Cc1cc(Cl)cc(Cl)c1 (stereo unspecified)	/	/	/	/	-6%	5.6µM*
Cc1ccc(C(=O)c2cn(Cc3cccc(F)c3)c3nc(C)ccc3c2=O)cc1	/	/	20%	/	/	/
Cc1cc(NCc2ccc3c(c2)OCO3)n2nc(C)nc2n1	0.37µM*	-11%	?	-4%	4%	10%
COc1ccc(Br)cc1C(=O)Nc1cccc2ncccc12	-7%	-6%	5%	1%	-4%	10µM*
Cc1ccc(S(=O)(=O)N2CCC(C(=O)Nc3ccccc3N3CCCCC3)CC2)cc1	13%	-19%	32µM*	7.4µM*	-8%	?
CCN1CCN(c2csc3ccc(C)cc3c2=O)CC1	/	/	11%	/	/	/
